40 compounds from PubChem BioAssay (NCI) can be followed below.

The structures appear in SMILES notation. Compounds without any hit were thinned out: in the full panel of roughly 83,000, 20% have a hit.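 Method: cells in 96-well plates; compound added at one concentration; 48 h incubation; percent growth measured; values under 10 scored active.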 A number with no mark means an inactive call. Activity calls are given as the source filed them.

The subject of the experiment is UACC-62 melanoma. Description: NCI-60 one-dose screen, 48 h (100 = growth as untreated, 0 = no growth, -100 = all killed). The following applies: 10 µM unless noted. The procedure: Growth inhibition of the UACC-62 human tumor cell line is measured as a screen for anti-cancer activity. Cells are grown in 96 well plates and exposed to the test compound for 48 hours. Compounds are tested at a single concentration, which is 10^-5 M for most compounds. The reported endpoint is percent growth (GI% or GIPRCNT), where numbers from 0 - 100% represent growth inhibition, and numbers from -100% - 0 represent cell death. For example, a value of 40 represents 60% growth inhibition. A value of 0 means no net growth occurred over the course of the experiment. A value of -40 indicates 40% of cells at the beginning of the experiment died by the end of the experiment. A value of -100 means all cells are dead at the end of the experiment.
NCI-60 Human Tumor Cell Lines Screen was performed using the standard one-dose NCI protocol, which is described in more detail at https://dtp.cancer.gov/discovery_development/nci-60/default.htm.
Compounds with GIPRCNT values below 10 were considered active. Activity score was based on GIPRCNT using the following formula: […]
Score is 0 for GIPRCNT values of 100 or above, 50 for GIPRCNT values of 0, and 100 for GIPRCNT values of -100.
`CCc1cccc2c3c(sc12)C(c1ccc(F)cc1)C(C#N)=C(/N=C/c1ccc(Cl)cc1)O3` (stereo not given): the growth is 23.8%.

Take `CC(Nc1ncnc2ccc(-c3cnc(N)nc3)cc12)c1ccccc1` (stereo not given): the growth was 28.5%.

Consider `CN1CCN(c2ccc(C(=O)/C=C/c3cc(F)cc(C(F)(F)F)c3)cc2)CC1`, for which the growth is 82.8%.

With `Cc1cccc(N2CCN(C3=C(Cl)C(=O)c4ncccc4C3=O)CC2)c1`, the growth is 74.3%.

Regarding `O=C(Nc1ccc(N=Cc2c(O)[nH]c3ccccc23)cc1)Nc1ccc(S(=O)(=O)Nc2ncccn2)cc1`, the growth was 103%.

In the case of `O=C(N/N=C\c1ccc([N+](=O)[O-])cc1)c1ccc2nc(-c3ccc(Br)cc3)[nH]c2c1`, the growth was 31.4%.

Take `C[C@]12CC[C@H]3[C@@H](CC=C4C[C@@H](O)CC[C@@]43C)[C@@H]1CC[C@@H]2[C@](C)(O)CCc1cccnc1`: the growth was 62.6%.

As to `COc1cc(NC(=O)Nc2cccc(-c3cc(=O)c4c(OC)c(OC)c(OC)cc4o3)c2)cc(OC)c1OC`, the growth was 48.4%.

Consider `COc1ccc(/C(=N\NC(N)=S)c2ccc(Cl)cc2)cc1OC`, for which the growth was 18.9%.

As for `CCc1cc(O)ccc1Nc1cc(-c2ccc(-n3cccn3)cc2)[nH]n1`, the growth was 43.2%.

Regarding `Cc1ccccc1Nc1nc(SC(C)C)nc(-c2ccccc2)c1C#N`, the growth was 92.3%.

Take `CS(=O)(=O)c1ccc(/C(=N/N=C(N)N)c2ccc(Cl)cc2)cc1`: the growth is 80.8%.

Turning to `C/C(CC1(O)C(=O)Nc2ccccc21)=N\O` (stereo not given), the growth was 99.7%.

`CCOP(=O)(OCC)OC[C@]12CCC(C)(C)CC1C1=CC[C@@H]3[C@@]4(C)CCCNC(C)(C)[C@@H]4CC[C@@]3(C)[C@]1(C)CC2` (stereo not given in full): the growth was 90.5%.

Consider `CN(C)c1ccc(/C=N/Nc2nc(N/N=C/c3ccc(N(C)C)cc3)nc(N3CCCCC3)n2)cc1`, for which the growth was 101%.

As to `O=S(=O)(NCCCNc1nccc(-c2[nH]c(-c3ccccc3)nc2-c2ccc(F)c(O)c2)n1)c1cccc2ccccc12`, the growth was 26.3%.

`CCCCSC1=C(Cl)CN(c2ccccc2)C1=O`: the growth is 95.7%.

Turning to `CN1CCN(c2ccc(Nc3nc(NCCCNS(=O)(=O)c4ccccc4)c4sccc4n3)cc2)CC1`, the growth is 13.2%.

In the case of `CCNC(=O)Oc1ccc(/C(=C(/C)c2ccc(OC)cc2)c2ccc(OCCN3CCCCCC3)cc2)cc1`, the growth was 41%.

Take `O=C1Nc2cc(Cl)ccc2/C1=C\c1ccc(OCc2ccccc2)cc1`: the growth is 95.9%.

As to `O=C1C(N2CCN(c3ccccc3)CC2)=C(Cl)C(=O)c2ncccc21`, the growth is 61.8%.

Regarding `C#Cc1nc(/C=C\CCCCCCC(=O)NO)cs1`, the growth is 31.2%.

For the compound `CC(C)C(/C=C/c1[nH]ncc1-c1cc(Cl)ccc1O)N1CCOCC1` (stereo not given), the growth was 87.1%.

`Cn1c(SCC(=O)c2ccc(Br)cc2)nc2ccccc2c1=O`: the growth is 77.5%.

Consider `O=C1/C(=C/c2cc(F)cc(F)c2)Cc2cc3c(cc21)OCO3`, for which the growth was 24.3%.

With `CNC(=O)c1cc(Oc2ccc3c(c2)sc2nc(-c4ccc(N(C)C)cc4)cn23)ccn1`, the growth was 41.4%.

`Oc1[nH]c2ccc(Cl)cc2c1N=Nc1nc(N=Nc2c(O)[nH]c3ccc(Cl)cc23)nc(N2CCCCC2)n1`: the growth was 88.5%.

On to `CCCCc1nc2c(N)nc3ccccc3c2n1Cc1cccc(CN)c1`, for which the growth is 76.3%.

For the compound `COc1ccc2[nH]cc(/C=N/Nc3ccnc4cc(Cl)ccc34)c2c1`, the growth is -98.3% (active).

Consider `CCOC(=O)Nc1ccc2c(ccn2C(=O)c2cccc(F)c2)c1`, for which the growth is 32.3%.

Take `CCOC(=O)c1ccc(NC2=C(Cl)C(=O)c3nc(C)ccc3C2=O)cc1`: the growth is 55.5%.

Regarding `CCCCCCNC(=O)Oc1ccc(/C(=C(/C)c2ccc(OC)cc2)c2ccc(OCCN3CCCCCC3)cc2)cc1`, the growth is 5.76% (active).

Take `O=S(=O)(NCCCNc1nccc(-c2[nH]c(-c3ccccc3)nc2-c2ccc(F)c(O)c2)n1)c1ccccc1`: the growth was 19.6%.

On to `O=S(=O)(Oc1ccc(-c2cn3ccoc3n2)cc1)C1CCCCC1`, for which the growth is 85.3%.

As to `CC(=C(c1ccc(OCCCN(C)C)cc1)c1ccc(OCCCN(C)C)cc1)c1ccc(Cl)cc1`, the growth is 101%.

As for `Brc1ccc(-c2cc(-c3ccc4c(c3)OCCO4)n[nH]2)s1`, the growth was 49.5%.

With `CCN(CC)CCOc1ccc(C(=C(c2ccccc2)C2CCCC2)c2ccc(OCCN(CC)CC)cc2)cc1`, the growth is -74.7% (active).

For `O=C(/C=C/c1ccccc1)c1cccc(O)c1`, the growth is 81.1%.

Take `C[C@H](Nc1ncnc2ccc(-c3cnc(Cl)c(NS(C)(=O)=O)c3)cc12)c1ccccc1`: the growth is -57.8% (active).

For `CC(C)(C)OC(=O)Nc1ccc(-c2cccc(Oc3ccc4nnc(Cl)n4n3)c2)cc1`, the growth was 63.6%.
